For the experiment, the system named is PPARg:RXRa 90nM:30nM, anti-RXR (NR concentration 90 nM, RXRa partner concentration 30 nM). Kind of experiment: PBM binding z-score (relative to random genomic background probes); higher = stronger binding; sequences stand for … in GC…GCGATTGACAGCGTAGAATGAAGG
The procedure, abridged:
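Ligand-free nuclear receptor dimers were applied to custom Agilent 4×180K protein-binding microarrays whose double-stranded probes carried direct-repeat seeds, single-nucleotide variants, half-site ablations and random human genomic background sequences in 34-nt variable regions. Incubation lasted 1 h. Binding z-scores were computed against the random background probes from regression-normalized fluorescence.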
Sequence TCTAGCAGGCCAGAGGGTCACACAAGAGGTACGG registered a PBM binding z-score of 3.09.

As for AGTCAAAGTTCACTTGGTAACGTAAGATTCAGCT, the PBM binding z-score was found to be 4.52.

As for CCGACTGGGGCAGAAAGGTTACCATGCCATCCGG, the PBM binding z-score came to 1.82.

Regarding GCTCGGAGGACACGGTCAGAGCTTTGTCCGTAGA, the PBM binding z-score was -1.06.

CCTATTAGTTGACCATAAGGTCAACCGAAGCTCG showed a PBM binding z-score of 2.61.

In the case of AGTCAAAGCTCATCTAGGTAACGTAAGATATGCT, the PBM binding z-score worked out at 0.0855.

With TCTAGTTGGTCACGAAGGTCACACACGACGGGTA, the PBM binding z-score was determined as 4.25.

On to TCAGATAGGTAATACAGGTGAAAGTCGGCATCTA, for which the PBM binding z-score worked out at 3.25.

On to CAGCCTAGGTCGGGGCCAGTATAGGAGGAACGTT, for which the PBM binding z-score is -0.981.

Take CGAACTAGATCAAGGACAGTGAATCTCCGCACGC: the PBM binding z-score is -0.36.

For CGTCCAAGGTCAAGGTCAGCGAAAGAGACTCGAA, the PBM binding z-score was 5.28.

Turning to CAGCCTAGGTCAAGGCCAGTATAGGAGGAACGTT, the PBM binding z-score amounted to 1.18.

On to ATACCAAGGTGATCGTGAGGTGGTTGATACTAAC, for which the PBM binding z-score was determined as 0.142.

As for CAAACTAGGTCGCAGAGGTCAAAGTCCGTGCGTA, the PBM binding z-score turned out to be 6.06.

Regarding ATCTCTAAGTAAGACTCAGTTCAGTGAAGAACGC, the PBM binding z-score was 0.392.

CGTCAAAGTTCAACTAAGGTAACGGAAAGCACGC: the PBM binding z-score turned out to be 4.58.

For TCTTGTAGATTAAAGGTTAAGAAAGCCGAAGCCT, the PBM binding z-score was found to be 7.33.

With TCGTATAGGTAAAGGTGAAAGTCGAACGATATGA, the PBM binding z-score came to 3.86.

CCTGCTAGGTCAATGGTCAACTAAAGCAGCTCGC yielded a PBM binding z-score of 5.51.

Take TCTCGGACGACACGAAGGTCAGAGCTTTCCAGAG: the PBM binding z-score was 2.15.

The sequence AAAGACAGGTGATGAAGGTAACTCAGGCTATCAT came in with a PBM binding z-score of 0.473.

As for TCTTGTAGTTCAGCAGGTTAAGAAAGCTGGCCAA, the PBM binding z-score was 1.86.

These data come from the supplement of paper PMC6555819.
